Molecules are shown by their SMILES. About 8,600 (12%) of roughly 69,000 compounds showed an effect of 50% or more. For the sample, strong results were picked, then their nearest neighbours and some compounds at random.

The experiment relates to Plasmodium berghei. Nature of the experiment: Screen against P. berghei liver stage (PbLuc), transformed with Luciferase, at 10uM. The format is functional, HepG2. Particulars: tested at 10 uM.
On to `CCCN(CCO)C(=O)c1cc(COc2ccc3c(c2)CCCC3)on1`, for which the INHIBITION is 33%.
For the compound `CC(O)CN1CCc2onc(-c3ccccc3F)c2C1` (stereo not drawn), the INHIBITION was -10.9%.
`Cc1c(NC(=O)NC2CN3CCC2CC3)cccc1C(=O)N1CCCC1` (stereo not drawn): the INHIBITION was 21.5%.
With `CN(C)c1ncc2c(n1)C1(CCN(Cc3ccccc3F)C1)COC2` (stereo not drawn), the INHIBITION is listed as 23.6%.
The figure for `O=C(c1ccc[nH]1)N1CCc2cc(S(=O)(=O)N3CCOCC3)ccc2C1` is 42.8%; for `CN(C)C(=O)c1n[nH]c2c1CN(CC1CCC1)C2` it is 30.5%; for `O=C(O)c1ccccc1CN1CCOC(CCc2ccncn2)C1` (stereo not drawn) it is 20.8%.
As for `Cc1cnn(C2CN(CCOc3cccc(C#N)c3)C2)c1`, the INHIBITION came to 69.9%.
Under `NCC1CCC(c2c(C(=O)NCCO)sc3ccccc23)CC1` (stereo not drawn) stands -11.4%; under `COCc1noc(Cc2cc(Cl)c3c(c2)OCCCO3)n1`, -69.2%.
With `Cn1[nH]c(C2CCCN(C(=O)CO)C2)cc1=O` (stereo not drawn), the INHIBITION came out at 29%.
The figure for `COC(C)c1cccc(NCc2cccc(O)c2)c1` (stereo not drawn) is -52.4%; for `Cc1cnn(CCNCc2ccc(OCc3cscn3)cc2)c1` it is 85.1%.
For the compound `Cc1csc2c(C3CCCN(C(=O)CCn4cncn4)C3)nc(C)n12` (stereo not drawn), the INHIBITION was found to be 5.34%.
Regarding `CCN1CCc2c(CNC(=O)c3nccn3C)cncc2C1`, the INHIBITION was 35.8%.
On to `CC(C)(O)CCc1ccc(C(=O)N2CCN(CC(F)(F)F)CC2)cc1`, for which the INHIBITION was found to be 52.6%.
For `CN(C)C(=O)C1CCN(Cc2csc(C(C)(C)C)n2)CC1`, the INHIBITION came out at 56.4%.
Under `O=C([C@@H]1Cc2[nH]cnc2CN1Cc1cc2ccccc2o1)N1CCCC1` stands -67.6%; under `O=C(c1nn(-c2ccccc2F)cc1O)N1CCCSCC1`, -21.7%; under `C[C@@H](NC(=O)c1cccs1)c1onc(-c2cccnc2)c1C(=O)O`, -20.8%.
Regarding `CC(C)c1nc(C2CCCN(C(=O)c3ccc4c(c3)OCO4)C2)no1` (stereo not drawn), the INHIBITION came to 45.1%.
As for `COc1ccc(C(=O)C2CCCN(c3cc(C#N)ccn3)C2)cc1F` (stereo not drawn), the INHIBITION stood at 63%.
For the compound `CC(C)CN1C(=O)CC(N2CCN(c3ccc(F)cc3)CC2)C1=O` (stereo not drawn), the INHIBITION amounted to 54%.
On to `Cc1nc[nH]c1CN1C[C@H]2CC[C@@H](C1)N(C(=O)CCn1cncn1)C2`, for which the INHIBITION is recorded as 40.2%.
For `OCCCN1CCCC1c1nc(Cc2ccc(F)cc2)no1` (stereo not drawn), the INHIBITION is 14.9%.
Take `COC(=O)CC(c1cccs1)c1oc(C)cc(=O)c1O` (stereo not drawn): the INHIBITION was 27.5%.
Take `O=C(CCn1cncn1)NCC1CCOC1` (stereo not drawn): the INHIBITION was determined as 54.5%.
Under `NC(=O)C(NC(=O)c1cc(Br)c[nH]1)c1ccccc1` (stereo not drawn) stands 34.4%; under `Cc1nccn1C1CCCN(C(=O)c2cccc(S(C)(=O)=O)c2)C1` (stereo not drawn), 19.5%; under `CC(=O)NCC1CN(c2ccc3c(Cl)ccnc3c2F)CCO1` (stereo not drawn), 23.8%.
The figure for `O=C(c1cccc(C(F)(F)F)c1)N1CC(=O)N(C2CCC2)CC(O)C1` (stereo not drawn) is 21.5%.
For the compound `Cn1cnc(S(=O)(=O)N2CCCCc3ccccc32)c1`, the INHIBITION came out at -0.613%.
Turning to `N#Cc1cccc(N2CCCC(CO)(Cc3ccccc3F)C2)n1` (stereo not drawn), the INHIBITION is given as 23.5%.
Turning to `CN(C)C1(CNC(=O)c2c(O)cc(Cl)cc2Cl)CCOCC1`, the INHIBITION is reported as 54.8%.
Under `O=C1CCC2(CCOC2)CN1Cc1nc2ccc(Cl)cc2[nH]1` (stereo not drawn) stands 27.9%.
The figure for `O=C(c1ncc[nH]1)N1CCC(n2cc(-c3ccccn3)nn2)CC1` is 6.88%.
Take `CC1CCCCN1C(=O)CCn1cnc2sccc2c1=O` (stereo not drawn): the INHIBITION is 42.7%.
On to `COCCC1(C(=O)O)CCCN(Cc2cc3c(cc2C)OCO3)C1` (stereo not drawn), for which the INHIBITION is given as 57.2%.

For the origin of these results see ChEMBL document CHEMBL4513216, “Probing the Open Global Health Chemical Diversity Library for Multistage-Active Starting Points for Next-Generation Antimalarials” (ACS Infect Dis, 2020).
